# From PMC4336329 (PLoS ONE, 2015)
# The whole screen tested about 310,000 compounds, of which about 14,000 (4.5%) showed an effect of 50% or more. Effects have a minus sign here. The entries come from a sample that favours strong results as a whole.
# Target: human ether-à-go-go-related gene (hERG) potassium channel (human, UniProt Q12809)
# Assay: primary screen, population patch clamp on CHO cells stably expressing hERG; higher = less effect of the substance
# 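Note: peak tail current of the secondary pulse compared with the same well before compound.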
# Sequence of human ether-à-go-go-related gene (hERG) potassium channel (Q12809 whole entry, looked up): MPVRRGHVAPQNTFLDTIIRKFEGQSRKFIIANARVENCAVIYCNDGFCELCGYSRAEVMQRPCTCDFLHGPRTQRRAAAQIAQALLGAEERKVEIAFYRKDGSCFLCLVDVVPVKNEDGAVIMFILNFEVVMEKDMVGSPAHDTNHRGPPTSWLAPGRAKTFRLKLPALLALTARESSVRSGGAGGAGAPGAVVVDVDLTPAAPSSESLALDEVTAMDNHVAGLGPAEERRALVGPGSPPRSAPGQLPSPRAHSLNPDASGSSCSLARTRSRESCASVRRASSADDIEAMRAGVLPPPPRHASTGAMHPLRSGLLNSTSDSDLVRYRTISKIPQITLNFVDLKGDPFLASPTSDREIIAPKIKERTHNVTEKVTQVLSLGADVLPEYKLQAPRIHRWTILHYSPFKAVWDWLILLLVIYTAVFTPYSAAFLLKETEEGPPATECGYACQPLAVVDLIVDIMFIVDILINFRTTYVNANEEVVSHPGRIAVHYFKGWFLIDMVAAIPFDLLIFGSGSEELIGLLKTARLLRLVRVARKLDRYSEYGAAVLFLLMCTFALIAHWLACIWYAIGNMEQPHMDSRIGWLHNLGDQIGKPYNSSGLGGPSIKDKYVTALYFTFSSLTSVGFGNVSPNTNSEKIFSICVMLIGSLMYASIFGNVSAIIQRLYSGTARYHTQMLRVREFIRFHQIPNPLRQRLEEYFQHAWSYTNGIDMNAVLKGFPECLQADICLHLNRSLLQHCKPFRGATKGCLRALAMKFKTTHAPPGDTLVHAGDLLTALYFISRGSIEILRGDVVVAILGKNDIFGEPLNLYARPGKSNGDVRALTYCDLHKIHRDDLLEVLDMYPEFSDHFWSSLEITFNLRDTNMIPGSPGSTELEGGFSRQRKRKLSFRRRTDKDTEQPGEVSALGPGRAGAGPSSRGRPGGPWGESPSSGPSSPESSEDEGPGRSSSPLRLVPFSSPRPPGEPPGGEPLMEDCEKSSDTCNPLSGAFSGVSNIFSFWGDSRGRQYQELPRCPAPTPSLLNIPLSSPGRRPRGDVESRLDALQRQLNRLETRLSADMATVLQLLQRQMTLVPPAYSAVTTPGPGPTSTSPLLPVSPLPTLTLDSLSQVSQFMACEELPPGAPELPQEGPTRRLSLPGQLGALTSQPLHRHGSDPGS
row,Structure (SMILES),"hERG current change (%, negative = inhibition) at 10uM"
1,COc1ccc(C(=O)N2CCN(C3CCCCC3)CC2)c(OC)c1,-73.6%
2,CC(=O)OCC1OC(OCc2cn(C[C@H]3CC[C@@H]([C@@H]4CC[C@H](Cn5cc(COC6OC(COC(C)=O)C(OC(C)=O)C(OC(C)=O)C6OC(C)=O)nn5)O4)O3)nn2)C(OC(C)=O)C(OC(C)=O)C1OC(C)=O (stereo partly drawn),0.857%
3,CCN(C(=O)CSc1nnnn1-c1ccccc1OC)C1CCS(=O)(=O)C1 (stereo not drawn),21.2%
4,O=S(=O)(Cc1cc(-c2ccccc2)no1)c1ccccc1,-2.75%
5,CS(=O)(=O)c1ccc2nc(NC(=O)c3ccc(N4CCCC4=O)cc3)sc2c1,13.3%
6,CCC(NC(=O)COc1ccc([N+](=O)[O-])cc1)c1ccccc1 (stereo not drawn),-50.7%
7,Cc1nn(-c2cc(N3CCOCC3)ccc2N)c(=O)c2ccccc12,0.574%
8,CCOc1ccc(S(=O)(=O)N(CC)CC)cc1NC(=O)CSCc1c(C)noc1C,-67.2%
9,COCc1c(C#N)c(NCc2cc(OC)c(OC)c(OC)c2)nc(C)c1[N+](=O)[O-],-12.2%
10,O=C(CCCn1c(=S)[nH]c2cc3c(cc2c1=O)OCO3)N1CCN(c2ccccc2F)CC1,20.6%
11,CCN(CC)CCCN1C(=O)c2oc3ccccc3c(=O)c2C1c1cc(OC)ccc1OC (stereo not drawn),-13%
12,CCCCN(CCCC)c1cc(C)nc(-c2ccccc2O)n1,16.8%
13,N#CC(C(=O)NC1CC1)c1nc2ccccc2nc1N1CCCC1 (stereo not drawn),-7.63%
14,COc1ccc(C(=O)N/N=C\c2coc3ccccc3c2=O)cc1,6.36%
15,COc1ccc(NC(=O)CN2CCOCC2)cc1.O=C(O)C(=O)O,13%
16,Cc1cc(C)n2nc(C(=O)Nc3cccc(S(=O)(=O)N4CCCC4)c3)nc2n1,-2.92%
17,CS(=O)(=O)N1CCc2ccc(NC(=O)C3CCCO3)cc2C1 (stereo not drawn),18.8%
18,S=C(Nc1ccc(Cl)cc1)NC1CC2CCCC(C1)N2C1CCCC1 (stereo not drawn),-55.5%
19,CC(C)OCCCNC(=O)c1cc(-c2cccs2)nc2ccccc12,0.89%
20,COc1ccc(-c2cc(CNS(=O)(=O)c3ccc(NC(C)=O)cc3)on2)cc1,18.6%
21,COc1ccc(C2=NN(C(=O)CN3CCOCC3)C(c3nc4ccccc4[nH]3)C2)cc1 (stereo not drawn),-8.74%
22,O=C(CCN1CCN(c2ccccc2)CC1)c1ccc(Br)cc1,-55.1%
23,CCN(CC)CCCC(C)NC(=O)c1cccc(S(=O)(=O)N2CCc3ccccc32)c1.Cl (stereo not drawn),-58.5%
24,CN1C(=O)c2cccc(NCCCCCCN3C(=O)c4ccccc4C3=O)c2C1=O,5.41%
25,Cc1ccccc1C(=O)OC1OC(=O)C(Cl)=C1Nc1ccc(C(=O)O)cc1 (stereo not drawn),24.4%
26,CCCN1CCC(=O)N([C@H](CSc2ccccc2)Cc2ccccc2)CC1,-69.6%
27,CCN(C(=O)COC(=O)C1CCN(S(=O)(=O)c2ccc3c(c2)OCCO3)CC1)C1CCCCC1,-2.31%

row,Structure (SMILES),"hERG current change (%, negative = inhibition) at 10uM"
1,CCOC(=O)N1CCC(N(CCN(C)C)C(=S)Nc2ccccc2OCC)CC1,-8.05%
2,CCCNC(=O)C(Cc1ccc(I)cc1)NC(=O)c1ccc(C#N)cc1 (stereo not drawn),8.48%
3,O=C(/C=C/c1cccc(F)c1)NC1CCN(Cc2ccccc2)CC1,-70.6%
4,CC(C)(C)C(=O)N1CCN(c2ccc([N+](=O)[O-])cc2-n2cccc2)CC1,-26.3%
5,O=C(O)CCCN1C(=O)/C(=C\C(Cl)=C\c2ccccc2)SC1=S,13.6%
6,CN1C2CCC1CC(NC(=O)CSc1ccc(Cl)cc1)C2 (stereo not drawn),-8.94%
7,N#CCSc1nnc(COc2cccc3ccccc23)n1-c1cccc(Cl)c1,8.77%
8,c1ccc(CCNc2nc(-c3ccccn3)nc3ccccc23)cc1,-78.6%
9,COc1ccc(C(=O)NCC(=O)N2CCN(C(=O)c3ccco3)CC2)cc1,-13.7%
10,Cc1cccc(CN2C(=O)[C@H]3Cc4c([nH]c5ccccc45)C(C)(C)N3C2=O)c1,-1.56%
11,C/C(=N\N1CCN(Cc2ccccc2Cl)CC1)c1ccc(F)cc1,2.05%
12,Cc1ccc(OCC(O)CN2CCN(CCO)CC2)c(C)c1.Cl (stereo not drawn),4.18%
13,Cc1ccc(NC(=O)c2ccc(Cl)c(S(=O)(=O)N3CCCCCC3)c2)nc1,-57.9%
14,O=C(COc1ccc(Br)cc1Cl)N1CCN(c2ncccn2)CC1,-49.7%
15,COc1ccc(OCCn2ccnc2)cc1,12.4%
16,c1coc(CNc2ncnc3sc4c(c23)CCCCC4)c1,-39.4%
17,Cc1ccc(N(CC(=O)N2CCN(c3ccc(F)cc3)CC2)S(=O)(=O)c2c(C)noc2C)cc1,-39.5%
18,CC1CC(C(F)(F)F)n2ncc(C(=O)O)c2N1 (stereo not drawn),11.5%
19,COc1ccc(CNC(=O)c2cccc(-c3ccc(C)c4ccccc34)n2)cc1,-24%
20,c1ccc(CNc2nc(NCc3ccco3)nc(N3CCOCC3)n2)cc1,-28.5%
21,CCCSc1nc(-n2ncc(C#N)c2N)c2c3c(sc2n1)CCC(C)C3 (stereo not drawn),5.45%
22,CC(=O)Nc1ccc(C(=O)CSc2ncn(-c3ccccc3)n2)cc1,5.72%
23,Cl.O=C(CN1CCCC1)N1c2ccccc2Sc2ccc(Cl)cc21,0.273%
24,CC(NS(=O)(=O)c1ccc(OCC(=O)Nc2cccc([N+](=O)[O-])c2)cc1)c1ccccc1 (stereo not drawn),3.21%
25,Cc1noc(C)c1COC(=O)[C@@H](NC(=O)c1ccccc1)C(C)C,11.5%
26,Cc1cc(C)cc(C(=O)OCC(=O)N2CCCC2)c1,9.79%
27,Cc1ccc2nc(NCCc3ccc(Cl)cc3)c3nncn3c2c1,8.75%
